Assays:
Assay in all cases: log2 ratio of Biotin-Ahx-Ub-VS probe labelling (fragment/DMSO); higher = less target engagement (more negative = stronger competition), active = hit call of the paper (q ≤ 0.05, log2 ratio ≤ -1)
Conditions in all cases: compound concentration: 200 uM; treatment time: 3 h
USP42 = molecular target: T1, USP42 (UniProt Q9H9J4)
T1 sequence (whole entry): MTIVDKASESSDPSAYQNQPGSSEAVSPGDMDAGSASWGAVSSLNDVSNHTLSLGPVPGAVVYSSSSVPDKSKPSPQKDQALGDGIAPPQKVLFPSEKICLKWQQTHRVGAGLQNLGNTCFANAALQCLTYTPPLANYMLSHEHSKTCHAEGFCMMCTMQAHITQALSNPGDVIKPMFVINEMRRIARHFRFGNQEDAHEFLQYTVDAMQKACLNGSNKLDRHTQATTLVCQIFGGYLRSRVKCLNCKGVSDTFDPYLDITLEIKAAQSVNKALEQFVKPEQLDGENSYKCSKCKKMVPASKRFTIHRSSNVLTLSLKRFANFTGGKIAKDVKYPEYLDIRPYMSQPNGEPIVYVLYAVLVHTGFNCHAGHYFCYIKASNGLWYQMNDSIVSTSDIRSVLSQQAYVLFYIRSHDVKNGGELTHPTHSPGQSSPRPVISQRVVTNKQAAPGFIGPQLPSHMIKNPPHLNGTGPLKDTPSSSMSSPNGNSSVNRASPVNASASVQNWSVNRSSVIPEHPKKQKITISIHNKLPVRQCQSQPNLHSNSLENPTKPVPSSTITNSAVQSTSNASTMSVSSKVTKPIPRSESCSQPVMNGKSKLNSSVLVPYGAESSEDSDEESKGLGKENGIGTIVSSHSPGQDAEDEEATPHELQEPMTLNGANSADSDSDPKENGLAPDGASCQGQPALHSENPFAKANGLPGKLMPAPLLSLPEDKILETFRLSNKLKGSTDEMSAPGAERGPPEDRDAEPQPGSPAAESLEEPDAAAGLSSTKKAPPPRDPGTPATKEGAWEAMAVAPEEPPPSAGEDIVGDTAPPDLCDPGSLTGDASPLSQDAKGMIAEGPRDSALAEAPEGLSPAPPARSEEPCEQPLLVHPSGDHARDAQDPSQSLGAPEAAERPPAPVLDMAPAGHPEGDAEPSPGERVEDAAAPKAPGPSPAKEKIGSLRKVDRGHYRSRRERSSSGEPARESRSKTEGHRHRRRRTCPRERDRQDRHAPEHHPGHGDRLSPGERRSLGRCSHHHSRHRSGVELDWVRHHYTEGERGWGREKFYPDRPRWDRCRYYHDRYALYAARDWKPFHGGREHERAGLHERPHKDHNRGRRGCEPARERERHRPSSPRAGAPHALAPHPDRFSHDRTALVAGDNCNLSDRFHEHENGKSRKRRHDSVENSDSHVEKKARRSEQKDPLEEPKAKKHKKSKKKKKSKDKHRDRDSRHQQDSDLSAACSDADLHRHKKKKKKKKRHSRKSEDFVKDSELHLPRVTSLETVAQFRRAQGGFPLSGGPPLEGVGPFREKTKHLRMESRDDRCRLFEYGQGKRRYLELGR
Method in brief: (§1)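 Using Biotin-Ahx-Ub-VS at 0.5 µM final for 1 h, DUBs were labelled in HEK293T lysate (495 µg per sample) that had first been treated in triplicate with fragment at 200 µM or vehicle for 3 h. NeutrAvidin enrichment, LysC and trypsin digestion and diaPASEF LC-MS/MS followed. Spectronaut label-free quantities were global-median-normalised. Values are average log2 fragment/vehicle ratios by unpaired t-test, using proteins with ≥2 unique peptides.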

USP46 = USP46 (UniProt P62068)
USP46, sequence (P62068 whole entry): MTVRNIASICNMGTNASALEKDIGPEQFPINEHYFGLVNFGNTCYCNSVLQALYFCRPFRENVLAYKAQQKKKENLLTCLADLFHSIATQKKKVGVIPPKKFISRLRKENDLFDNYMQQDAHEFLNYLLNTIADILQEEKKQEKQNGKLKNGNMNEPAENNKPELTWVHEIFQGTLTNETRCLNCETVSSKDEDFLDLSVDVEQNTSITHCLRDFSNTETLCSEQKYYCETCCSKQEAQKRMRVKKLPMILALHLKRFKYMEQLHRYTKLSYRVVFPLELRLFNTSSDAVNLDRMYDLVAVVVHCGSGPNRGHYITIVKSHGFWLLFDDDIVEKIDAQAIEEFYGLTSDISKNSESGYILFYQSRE
Method in brief: as §1

USP47 = molecular target: T2, USP47 (UniProt Q96K76)
T2 sequence (whole entry): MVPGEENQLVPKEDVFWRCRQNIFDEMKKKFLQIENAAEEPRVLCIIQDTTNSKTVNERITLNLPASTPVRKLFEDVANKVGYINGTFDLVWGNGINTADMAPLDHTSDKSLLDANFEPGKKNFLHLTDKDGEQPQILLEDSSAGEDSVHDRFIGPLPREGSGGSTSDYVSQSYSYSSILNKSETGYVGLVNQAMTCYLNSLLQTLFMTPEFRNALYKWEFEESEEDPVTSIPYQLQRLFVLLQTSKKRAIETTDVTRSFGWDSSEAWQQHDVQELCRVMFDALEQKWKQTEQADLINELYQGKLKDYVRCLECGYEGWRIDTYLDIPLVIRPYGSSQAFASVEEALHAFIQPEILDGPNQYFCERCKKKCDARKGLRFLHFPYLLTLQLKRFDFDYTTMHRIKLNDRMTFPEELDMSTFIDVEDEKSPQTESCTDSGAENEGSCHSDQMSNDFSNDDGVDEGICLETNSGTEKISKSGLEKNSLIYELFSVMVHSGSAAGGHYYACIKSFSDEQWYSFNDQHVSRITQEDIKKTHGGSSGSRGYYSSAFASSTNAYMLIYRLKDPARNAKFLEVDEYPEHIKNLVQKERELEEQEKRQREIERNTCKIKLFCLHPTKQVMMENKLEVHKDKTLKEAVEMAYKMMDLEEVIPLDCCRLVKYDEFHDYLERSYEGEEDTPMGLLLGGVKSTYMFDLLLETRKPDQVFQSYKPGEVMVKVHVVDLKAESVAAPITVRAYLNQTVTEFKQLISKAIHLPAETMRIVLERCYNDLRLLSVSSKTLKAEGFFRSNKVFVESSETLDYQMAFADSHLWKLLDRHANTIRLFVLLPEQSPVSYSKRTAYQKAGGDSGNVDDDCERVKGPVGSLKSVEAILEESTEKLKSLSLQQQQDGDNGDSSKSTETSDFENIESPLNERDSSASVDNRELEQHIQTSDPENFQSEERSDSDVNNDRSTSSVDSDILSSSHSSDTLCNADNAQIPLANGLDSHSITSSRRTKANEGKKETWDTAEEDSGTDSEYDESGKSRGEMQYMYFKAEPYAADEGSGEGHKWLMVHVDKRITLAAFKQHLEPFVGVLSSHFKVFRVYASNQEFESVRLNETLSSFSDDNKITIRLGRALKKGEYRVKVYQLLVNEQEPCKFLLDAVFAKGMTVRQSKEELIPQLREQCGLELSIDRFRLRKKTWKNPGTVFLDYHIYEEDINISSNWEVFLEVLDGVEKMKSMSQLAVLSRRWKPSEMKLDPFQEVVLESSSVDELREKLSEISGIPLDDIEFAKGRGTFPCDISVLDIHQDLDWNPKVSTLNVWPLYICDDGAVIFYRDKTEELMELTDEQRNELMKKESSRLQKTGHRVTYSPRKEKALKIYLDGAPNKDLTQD
Method in brief: as §1

USP48 = molecular target: T3, USP48 (UniProt Q86UV5)
T3 sequence (whole entry): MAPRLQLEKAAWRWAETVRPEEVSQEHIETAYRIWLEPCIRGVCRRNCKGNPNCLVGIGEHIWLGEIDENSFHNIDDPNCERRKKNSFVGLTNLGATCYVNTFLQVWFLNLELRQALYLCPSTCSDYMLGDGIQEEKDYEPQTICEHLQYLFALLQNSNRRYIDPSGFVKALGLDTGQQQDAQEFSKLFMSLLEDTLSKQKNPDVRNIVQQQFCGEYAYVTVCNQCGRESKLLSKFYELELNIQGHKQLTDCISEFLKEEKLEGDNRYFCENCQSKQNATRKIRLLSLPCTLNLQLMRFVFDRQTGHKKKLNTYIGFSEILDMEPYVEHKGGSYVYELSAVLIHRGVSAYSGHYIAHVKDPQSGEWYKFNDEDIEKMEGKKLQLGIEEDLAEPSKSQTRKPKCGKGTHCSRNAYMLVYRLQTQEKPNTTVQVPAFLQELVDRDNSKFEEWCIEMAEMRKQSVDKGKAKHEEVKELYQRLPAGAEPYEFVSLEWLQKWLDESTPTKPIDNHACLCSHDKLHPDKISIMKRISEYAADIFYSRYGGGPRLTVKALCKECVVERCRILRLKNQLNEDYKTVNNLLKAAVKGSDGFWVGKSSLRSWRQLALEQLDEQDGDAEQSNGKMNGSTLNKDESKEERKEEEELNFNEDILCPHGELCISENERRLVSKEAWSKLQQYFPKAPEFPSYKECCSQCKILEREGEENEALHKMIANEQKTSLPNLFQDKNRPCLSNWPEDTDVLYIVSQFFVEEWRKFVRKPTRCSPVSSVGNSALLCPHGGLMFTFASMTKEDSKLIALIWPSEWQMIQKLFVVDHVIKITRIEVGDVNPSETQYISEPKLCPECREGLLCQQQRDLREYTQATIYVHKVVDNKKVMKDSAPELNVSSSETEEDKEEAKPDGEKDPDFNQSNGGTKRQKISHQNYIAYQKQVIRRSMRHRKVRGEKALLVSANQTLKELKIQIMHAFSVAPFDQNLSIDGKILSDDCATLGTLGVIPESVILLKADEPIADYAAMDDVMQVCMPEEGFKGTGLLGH
Method in brief: as §1

USP5 = molecular target: T4, USP5 (UniProt P45974)
T4 sequence (whole entry): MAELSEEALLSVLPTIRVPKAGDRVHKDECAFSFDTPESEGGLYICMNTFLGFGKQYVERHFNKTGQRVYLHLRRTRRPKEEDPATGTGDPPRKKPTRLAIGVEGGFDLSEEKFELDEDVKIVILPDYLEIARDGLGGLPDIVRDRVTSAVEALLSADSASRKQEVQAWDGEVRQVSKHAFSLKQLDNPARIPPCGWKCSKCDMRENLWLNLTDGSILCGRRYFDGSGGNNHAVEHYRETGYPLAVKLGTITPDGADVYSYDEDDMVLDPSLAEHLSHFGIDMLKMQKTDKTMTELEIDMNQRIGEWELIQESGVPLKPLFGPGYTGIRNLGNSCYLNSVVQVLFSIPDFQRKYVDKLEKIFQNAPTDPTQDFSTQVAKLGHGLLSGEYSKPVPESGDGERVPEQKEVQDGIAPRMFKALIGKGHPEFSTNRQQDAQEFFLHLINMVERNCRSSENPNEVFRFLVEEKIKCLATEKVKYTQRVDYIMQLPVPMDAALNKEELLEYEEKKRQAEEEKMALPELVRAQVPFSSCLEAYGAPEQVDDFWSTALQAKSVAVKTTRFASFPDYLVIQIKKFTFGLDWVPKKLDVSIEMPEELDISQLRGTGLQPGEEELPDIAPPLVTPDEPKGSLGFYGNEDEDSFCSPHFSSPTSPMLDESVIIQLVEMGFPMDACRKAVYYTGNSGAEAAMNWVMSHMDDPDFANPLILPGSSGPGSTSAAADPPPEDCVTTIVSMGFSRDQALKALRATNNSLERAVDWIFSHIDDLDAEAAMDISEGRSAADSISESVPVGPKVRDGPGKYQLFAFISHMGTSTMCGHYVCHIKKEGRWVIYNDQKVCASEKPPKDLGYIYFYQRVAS
Method in brief: as §1

USP54 = USP54 (UniProt Q70EL1)
USP54, sequence (Q70EL1 whole entry): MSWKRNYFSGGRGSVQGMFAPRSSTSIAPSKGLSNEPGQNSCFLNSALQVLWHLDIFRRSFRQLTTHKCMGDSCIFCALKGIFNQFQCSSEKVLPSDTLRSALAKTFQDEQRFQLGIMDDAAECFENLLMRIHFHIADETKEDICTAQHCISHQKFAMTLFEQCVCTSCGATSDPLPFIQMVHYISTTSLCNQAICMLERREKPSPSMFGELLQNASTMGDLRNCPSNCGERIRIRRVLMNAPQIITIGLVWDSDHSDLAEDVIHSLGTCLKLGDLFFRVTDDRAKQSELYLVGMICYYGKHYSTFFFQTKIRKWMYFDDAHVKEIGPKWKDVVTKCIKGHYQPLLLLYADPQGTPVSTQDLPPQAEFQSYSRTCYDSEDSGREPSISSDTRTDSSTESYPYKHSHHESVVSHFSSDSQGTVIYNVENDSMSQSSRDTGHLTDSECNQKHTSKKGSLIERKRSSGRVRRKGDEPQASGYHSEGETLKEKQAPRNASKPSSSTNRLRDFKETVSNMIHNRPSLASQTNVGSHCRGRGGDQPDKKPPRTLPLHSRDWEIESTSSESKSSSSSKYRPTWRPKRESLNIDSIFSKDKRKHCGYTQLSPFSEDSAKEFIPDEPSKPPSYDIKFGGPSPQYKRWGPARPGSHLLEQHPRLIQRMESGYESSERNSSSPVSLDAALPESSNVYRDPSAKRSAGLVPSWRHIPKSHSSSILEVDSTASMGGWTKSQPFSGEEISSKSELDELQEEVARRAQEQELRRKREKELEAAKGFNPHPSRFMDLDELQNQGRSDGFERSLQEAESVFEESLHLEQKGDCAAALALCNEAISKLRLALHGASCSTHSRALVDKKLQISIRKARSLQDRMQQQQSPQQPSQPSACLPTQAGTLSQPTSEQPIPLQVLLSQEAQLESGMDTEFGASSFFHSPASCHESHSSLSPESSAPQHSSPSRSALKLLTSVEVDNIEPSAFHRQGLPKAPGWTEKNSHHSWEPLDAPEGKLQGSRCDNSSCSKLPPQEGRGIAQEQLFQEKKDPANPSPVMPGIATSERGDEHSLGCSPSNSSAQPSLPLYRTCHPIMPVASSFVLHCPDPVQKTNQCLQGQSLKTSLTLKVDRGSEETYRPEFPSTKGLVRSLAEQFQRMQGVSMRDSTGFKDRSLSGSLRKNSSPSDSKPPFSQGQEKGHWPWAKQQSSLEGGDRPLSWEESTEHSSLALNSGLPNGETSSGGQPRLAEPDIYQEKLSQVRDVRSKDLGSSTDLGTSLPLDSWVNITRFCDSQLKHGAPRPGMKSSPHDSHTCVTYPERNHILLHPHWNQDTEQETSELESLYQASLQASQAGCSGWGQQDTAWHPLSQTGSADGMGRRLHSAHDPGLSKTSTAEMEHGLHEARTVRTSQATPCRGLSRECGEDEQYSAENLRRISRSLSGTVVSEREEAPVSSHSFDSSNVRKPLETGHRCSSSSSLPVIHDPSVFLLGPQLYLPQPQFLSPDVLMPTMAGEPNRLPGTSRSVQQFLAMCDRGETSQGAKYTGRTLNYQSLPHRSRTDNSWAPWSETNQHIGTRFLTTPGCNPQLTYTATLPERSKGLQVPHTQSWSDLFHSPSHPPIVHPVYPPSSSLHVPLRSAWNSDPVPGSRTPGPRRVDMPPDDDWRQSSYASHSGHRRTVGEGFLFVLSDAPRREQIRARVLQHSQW
Method in brief: as §1

USP7 = USP7 (UniProt Q93009)
USP7, sequence (Q93009 whole entry, looked up): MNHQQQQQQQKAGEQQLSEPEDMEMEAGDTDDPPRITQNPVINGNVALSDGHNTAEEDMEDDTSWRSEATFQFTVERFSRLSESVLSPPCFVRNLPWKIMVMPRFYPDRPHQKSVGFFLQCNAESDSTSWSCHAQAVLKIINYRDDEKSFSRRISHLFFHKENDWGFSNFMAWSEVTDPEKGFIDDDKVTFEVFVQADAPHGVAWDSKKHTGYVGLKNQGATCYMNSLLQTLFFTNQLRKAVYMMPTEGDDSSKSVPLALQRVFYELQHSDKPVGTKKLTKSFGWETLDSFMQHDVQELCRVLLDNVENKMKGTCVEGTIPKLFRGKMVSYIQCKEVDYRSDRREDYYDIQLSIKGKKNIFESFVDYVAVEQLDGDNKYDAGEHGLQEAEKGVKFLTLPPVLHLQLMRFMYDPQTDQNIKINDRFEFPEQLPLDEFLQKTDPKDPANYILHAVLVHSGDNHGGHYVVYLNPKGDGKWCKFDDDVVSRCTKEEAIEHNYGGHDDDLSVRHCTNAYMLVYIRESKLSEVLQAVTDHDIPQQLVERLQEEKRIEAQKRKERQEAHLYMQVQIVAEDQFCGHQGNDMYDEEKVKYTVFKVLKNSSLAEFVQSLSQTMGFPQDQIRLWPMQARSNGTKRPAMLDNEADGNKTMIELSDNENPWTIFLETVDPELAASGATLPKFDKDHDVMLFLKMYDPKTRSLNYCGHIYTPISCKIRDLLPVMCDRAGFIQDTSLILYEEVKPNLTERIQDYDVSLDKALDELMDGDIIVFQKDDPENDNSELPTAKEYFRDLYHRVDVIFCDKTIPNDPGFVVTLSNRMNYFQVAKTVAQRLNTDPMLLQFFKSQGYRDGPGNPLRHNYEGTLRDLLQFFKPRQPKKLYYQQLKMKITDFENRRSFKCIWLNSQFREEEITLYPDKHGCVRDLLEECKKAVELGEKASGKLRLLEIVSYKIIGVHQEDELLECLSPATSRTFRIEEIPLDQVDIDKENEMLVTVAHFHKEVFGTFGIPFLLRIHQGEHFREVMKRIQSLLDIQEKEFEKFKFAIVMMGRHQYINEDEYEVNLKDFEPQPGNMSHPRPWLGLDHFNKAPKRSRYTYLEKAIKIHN
Method in brief: as §1

USP8 = molecular target: T5, USP8 (UniProt P40818)
T5 sequence (whole entry): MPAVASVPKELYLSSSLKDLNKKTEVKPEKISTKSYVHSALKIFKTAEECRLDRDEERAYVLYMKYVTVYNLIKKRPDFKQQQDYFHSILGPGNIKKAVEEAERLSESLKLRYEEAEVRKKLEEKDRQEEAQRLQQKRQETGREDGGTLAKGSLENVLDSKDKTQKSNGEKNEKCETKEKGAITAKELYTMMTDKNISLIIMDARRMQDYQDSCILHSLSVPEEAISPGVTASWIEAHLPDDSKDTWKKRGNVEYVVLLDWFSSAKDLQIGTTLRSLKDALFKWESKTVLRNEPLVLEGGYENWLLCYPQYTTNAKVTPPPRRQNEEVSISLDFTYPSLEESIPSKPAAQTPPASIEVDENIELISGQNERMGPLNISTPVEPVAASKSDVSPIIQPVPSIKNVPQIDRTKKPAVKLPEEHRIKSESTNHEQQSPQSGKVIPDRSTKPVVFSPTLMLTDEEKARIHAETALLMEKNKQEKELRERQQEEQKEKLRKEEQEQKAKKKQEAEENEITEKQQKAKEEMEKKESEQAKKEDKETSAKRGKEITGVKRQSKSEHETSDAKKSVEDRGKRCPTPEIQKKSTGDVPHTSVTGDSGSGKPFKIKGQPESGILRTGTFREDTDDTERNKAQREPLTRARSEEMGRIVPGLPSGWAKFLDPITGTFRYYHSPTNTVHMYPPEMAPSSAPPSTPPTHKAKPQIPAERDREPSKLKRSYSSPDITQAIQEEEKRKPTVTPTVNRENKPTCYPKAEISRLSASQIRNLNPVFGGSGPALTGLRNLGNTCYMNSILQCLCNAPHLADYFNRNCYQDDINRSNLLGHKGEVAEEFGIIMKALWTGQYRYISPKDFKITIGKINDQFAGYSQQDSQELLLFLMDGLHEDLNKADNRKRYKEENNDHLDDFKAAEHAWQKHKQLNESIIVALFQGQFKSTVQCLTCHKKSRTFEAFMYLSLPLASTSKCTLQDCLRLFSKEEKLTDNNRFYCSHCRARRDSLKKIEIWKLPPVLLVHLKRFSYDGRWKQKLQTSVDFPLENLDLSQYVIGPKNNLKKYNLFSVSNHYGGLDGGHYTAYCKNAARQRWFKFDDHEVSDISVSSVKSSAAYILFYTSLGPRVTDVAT
Method in brief: as §1

Measured: log2 ratio of Biotin-Ahx-Ub-VS probe labelling

O=C(CCl)NC1(c2ccc3c(c2)OCCO3)CCCC1
inactive: USP42 -0.0517 | USP46 -0.105 | USP47 -0.898 | USP48 -0.261 | USP5 0.179 | USP54 1.09 | USP7 -0.305 | USP8 -0.374

Source: the supplement of paper PMC11732987, “Enantioselective OTUD7B fragment discovery through chemoproteomics screening and high-throughput optimisation” (Communications Chemistry, 2025)
